# Reference: PubChem BioAssay AID1159580 (chemical genetic matrix, 2015)
# The whole screen tested about 5,500 compounds, of which about 2,000 (36%) were called active. Not shown: some 18% with an inconclusive outcome. Some of the results follow. Values without a mark were called inactive. Cut-off read from the data, not from the text of the source: active = normalized growth mostly below about 0.91 (no sharp cut-off); inconclusive = no clear call, values can overlap the other calls; inactive = mostly above about 0.92.
# Experiment: chemical genetic growth profiling, strain panel (AID 1159580);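 note: tested at 20 µM; growth read once vehicle control cultures reached saturation at 30 °C; 1 = growth at the plate median or of vehicle wells; lower values mean less growth of the strain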
# Details: S. cerevisiae deletion strains, growth OD
compound,measurement,setting,value
C[C@]12CCC(=O)C=C1C=CC1C2CC[C@@]2(C)C1CC[C@@]21CCC(=O)O1 (stereo partly drawn),normalized growth,"locus YJR066W, strain TOR1, stronger effect = lower value",0.951
same,normalized growth,"locus YKL009W, strain mrt4, stronger effect = lower value",0.948
same,normalized growth,"locus YKL068W, stronger effect = lower value",0.966
same,normalized growth,"locus YKL085W, strain MDH1 (second series), stronger effect = lower value",0.971
same,normalized growth,"locus YKL085W, strain MDH1, stronger effect = lower value",0.971
same,normalized growth,"locus YKL160W, strain elf1, stronger effect = lower value",0.982
same,normalized growth,"locus YKR001C, strain vps1, stronger effect = lower value",0.788 (active)
same,normalized growth,"locus YKR026C, strain gcn3, stronger effect = lower value",0.98
same,normalized growth,"locus YKR091W, strain srl3, stronger effect = lower value",0.969
same,normalized growth,"locus YLL001W, strain dnm1, stronger effect = lower value",0.983
same,normalized growth,"locus YLL026W, stronger effect = lower value",0.989
same,normalized growth,"locus YLL041C, strain sdh2, stronger effect = lower value",0.983
same,normalized growth,"locus YLR027C, strain aat2, stronger effect = lower value",0.994
same,normalized growth,"locus YLR039C, strain RIC1, stronger effect = lower value",0.588 (active)
same,normalized growth,"locus YLR058C, strain SHM2, stronger effect = lower value",0.959
same,normalized growth,"locus YLR102C, strain apc9, stronger effect = lower value",0.973
same,normalized growth,"locus YLR113W, strain HOG1, stronger effect = lower value",0.934
same,normalized growth,"locus YLR221C, strain rsa3, stronger effect = lower value",0.956
same,normalized growth,"locus YLR258W, strain gsy2, stronger effect = lower value",0.964
same,normalized growth,"locus YLR262C, strain YPT6 (second series), stronger effect = lower value",0.792 (active)
same,normalized growth,"locus YLR262C, strain YPT6, stronger effect = lower value",0.525 (active)
same,normalized growth,"locus YLR268W, strain sec22, stronger effect = lower value",0.914
same,normalized growth,"locus YLR320W, strain mms22, stronger effect = lower value",0.9
same,normalized growth,"locus YLR330W, strain CHS5, stronger effect = lower value",0.938
same,normalized growth,"locus YLR342W, strain FKS1 (second series), stronger effect = lower value",0.785 (active)
same,normalized growth,"locus YLR342W, strain FKS1, stronger effect = lower value",0.961
same,normalized growth,"locus YLR357W, strain rsc2, stronger effect = lower value",1.01
same,normalized growth,"locus YLR370C, strain arc18, stronger effect = lower value",0.969
same,normalized growth,"locus YLR371W, strain rom2, stronger effect = lower value",0.975
same,normalized growth,"locus YLR384C, strain iki3, stronger effect = lower value",0.993
same,normalized growth,"locus YLR418C, strain cdc73, stronger effect = lower value",0.702 (active)
same,normalized growth,"locus YML016C, strain PPZ1, stronger effect = lower value",0.973
same,normalized growth,"locus YML032C, strain rad52, stronger effect = lower value",0.971
same,normalized growth,"locus YML120C, strain ndi1, stronger effect = lower value",0.971
same,normalized growth,"locus YML124C, strain tub3, stronger effect = lower value",0.986
same,normalized growth,"locus YMR058W, strain fet3, stronger effect = lower value",0.964
same,normalized growth,"locus YMR078C, strain ctf18, stronger effect = lower value",0.973
same,normalized growth,"locus YMR125W, strain sto1, stronger effect = lower value",0.985
same,normalized growth,"locus YMR129W, stronger effect = lower value",0.973
same,normalized growth,"locus YMR205C, strain PFK2, stronger effect = lower value",0.938
same,normalized growth,"locus YMR223W, strain ubp8, stronger effect = lower value",0.941
same,normalized growth,"locus YMR231W, strain pep5, stronger effect = lower value",0.99
same,normalized growth,"locus YMR307W, strain GAS1, stronger effect = lower value",0.597 (active)
same,normalized growth,"locus YNL067W, strain RPL9B, stronger effect = lower value",0.937
same,normalized growth,"locus YNL071W, strain lat1, stronger effect = lower value",0.927
same,normalized growth,"locus YNL128W, strain TEP1, stronger effect = lower value",0.965
same,normalized growth,"locus YNL153C, strain GIM3, stronger effect = lower value",0.953
same,normalized growth,"locus YNL183C, strain NPR1, stronger effect = lower value",0.928
same,normalized growth,"locus YNL209W, strain ssb2, stronger effect = lower value",0.985
same,normalized growth,"locus YNL233W, strain BNI4, stronger effect = lower value",0.923
same,normalized growth,"locus YNL248C, strain rpa49, stronger effect = lower value",0.912
same,normalized growth,"locus YNL250W, strain rad50, stronger effect = lower value",0.981
same,normalized growth,"locus YNL271C, strain bni1, stronger effect = lower value",0.968
same,normalized growth,"locus YNL298W, strain CLA4, stronger effect = lower value",0.955
same,normalized growth,"locus YNL307C, strain MCK1, stronger effect = lower value",0.831 (active)
same,normalized growth,"locus YNL322C, strain KRE1 (second series), stronger effect = lower value",0.991
same,normalized growth,"locus YNL322C, strain KRE1, stronger effect = lower value",0.997
same,normalized growth,"locus YNR049C, strain mso1, stronger effect = lower value",0.947
same,normalized growth,"locus YNR052C, strain pop2, stronger effect = lower value",0.906 (active)
same,normalized growth,"locus YOL012C, strain htz1",0.991
same,normalized growth,"locus YOL147C, strain pex11, stronger effect = lower value",0.971
same,normalized growth,"locus YOR001W, strain rrp6, stronger effect = lower value",1
same,normalized growth,"locus YOR061W, strain CKA2, stronger effect = lower value",0.958
same,normalized growth,"locus YOR069W, strain VPS5, stronger effect = lower value",0.975
same,normalized growth,"locus YOR070C, strain gyp1, stronger effect = lower value",0.969
same,normalized growth,"locus YOR080W, strain dia2, stronger effect = lower value",0.979
same,normalized growth,"locus YOR083W, strain WHI5, stronger effect = lower value",0.975
same,normalized growth,"locus YOR106W, strain vam3, stronger effect = lower value",0.961
same,normalized growth,"locus YOR136W, strain idh2, stronger effect = lower value",0.963
same,normalized growth,"locus YOR144C, strain elg1, stronger effect = lower value",0.976
same,normalized growth,"locus YOR184W, strain ser1, stronger effect = lower value",0.724 (active)
same,normalized growth,"locus YOR231W, strain MKK1, stronger effect = lower value",0.97
same,normalized growth,"locus YOR265W, strain rbl2, stronger effect = lower value",0.983
same,normalized growth,"locus YOR270C, strain vph1, stronger effect = lower value",0.771 (active)
same,normalized growth,"locus YOR290C, strain snf2, stronger effect = lower value",0.947
same,normalized growth,"locus YOR316C, strain cot1, stronger effect = lower value",0.968
same,normalized growth,"locus YPL051W, strain arl3, stronger effect = lower value",0.969
same,normalized growth,"locus YPL055C, strain LGE1, stronger effect = lower value",0.909
same,normalized growth,"locus YPL078C, strain atp4, stronger effect = lower value",0.975
same,normalized growth,"locus YPL106C, strain sse1, stronger effect = lower value",0.994
same,normalized growth,"locus YPL240C, strain hsp82, stronger effect = lower value",0.998
same,normalized growth,"locus YPL241C, strain CIN2, stronger effect = lower value",0.991
same,normalized growth,"locus YPL256C, strain CLN2, stronger effect = lower value",0.946
same,normalized growth,"locus YPR119W, strain clb2, stronger effect = lower value",0.981
same,normalized growth,"locus YPR141C, strain kar3, stronger effect = lower value",0.947
same,normalized growth,"locus YPR163C, strain tif3, stronger effect = lower value",0.867 (active)
same,normalized growth,"locus YPR167C, strain met16, stronger effect = lower value",0.967
same,normalized growth,"strain wtn01, stronger effect = lower value",0.902
